# Values joined by “and” are separate entries in the source; they are usually repeats but may differ in a detail not shown here. Equal entries are not always repeated. Records with an inconclusive call do not appear. Active and inactive are the calls of the source. Unless noted, the call rests on the fitted dose curve; in most records, active means well fitted curve in the direction sought with a large enough effect; inconclusive means small, poorly fitted or top-dose-only effect, or another doubt; inactive means no such curve, though single readings can be large; an effect the other way counts as inactive or inconclusive.
# Tests used:
# [1] = AP1 Signaling Pathway (AID 357; active means well fitted curve in either direction with a large enough effect, not every such curve was filed as active;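 further: ME-180 reporter cells stimulated with EGF at its EC50 level; on the % scale 0 is the no-effect control and ±100 the full control effect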); conditions: ME-180 AP-1-bla reporter, EGF-induced, beta-lactamase ratio, 5 h; at 7.69 µM (top of the series) unless noted
# In short: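 In this screen, ME-180 cells in Opti-MEM with 0.5% dialyzed FBS received EC50 EGF and compound titrations for 5 h. AP-1 reporter beta-lactamase was detected via CCF4 ratio, giving AC50 for positive and negative modulators.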
# [2] = NFAT Signaling Pathway (AID 444; active means well fitted curve in either direction with a large enough effect, not every such curve was filed as active;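 further: carbachol stimulus at about its EC50 of 1 µM final; on the % scale 0 is the no-effect control and ±100 the full control effect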); conditions: Jurkat NFAT-bla M1, carbachol, beta-lactamase ratio, 5 h; at 7.69 µM (top of the series) unless noted
# In short: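 Jurkat cells with NFAT-driven β-lactamase reporter and co-expressed M1 receptor, stimulated with carbachol (final 1 uM, ~EC50), compound titration, 5 h at 37 °C. CCF4 loaded 1 h at RT; 460/530 nm ratio gave %activity and AC50.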
# [3] = Stat Signaling Pathway (AID 446; active means well fitted curve in either direction with a large enough effect, not every such curve was filed as active;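 further: ME-180 cervical cancer cells given 40 pM IL-6 alongside compound; SIE-controlled beta-lactamase reporter measured as 460/530 nm FRET emission ratio; on the % scale 0 is the no-effect control and ±100 the full control effect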); conditions: ME-180 SIE beta-lactamase reporter, IL-6 stimulated, 5 h; at 7.69 µM (top of the series) unless noted
# In short: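 Screening format detects activators and inhibitors alike: ME-180 SIE-bla cells stimulated at 40 pM IL-6 for 5 hrs with compound, then dual-emission beta-lactamase read at 405 nm excitation.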
# [4] = target: Glucocorticoid receptor (Homo sapiens) (UniProt P04150); experiment: GR-EFC Redistribution (AID 451; calls by dose curve; further: potency means the concentration at half of the fitted maximal effect); conditions: CHO-K1 GR-EFC translocation, beta-gal luminescence, 2 h
# Chain of Glucocorticoid receptor (Homo sapiens) (P04150 whole entry, looked up, the tested form may be a part): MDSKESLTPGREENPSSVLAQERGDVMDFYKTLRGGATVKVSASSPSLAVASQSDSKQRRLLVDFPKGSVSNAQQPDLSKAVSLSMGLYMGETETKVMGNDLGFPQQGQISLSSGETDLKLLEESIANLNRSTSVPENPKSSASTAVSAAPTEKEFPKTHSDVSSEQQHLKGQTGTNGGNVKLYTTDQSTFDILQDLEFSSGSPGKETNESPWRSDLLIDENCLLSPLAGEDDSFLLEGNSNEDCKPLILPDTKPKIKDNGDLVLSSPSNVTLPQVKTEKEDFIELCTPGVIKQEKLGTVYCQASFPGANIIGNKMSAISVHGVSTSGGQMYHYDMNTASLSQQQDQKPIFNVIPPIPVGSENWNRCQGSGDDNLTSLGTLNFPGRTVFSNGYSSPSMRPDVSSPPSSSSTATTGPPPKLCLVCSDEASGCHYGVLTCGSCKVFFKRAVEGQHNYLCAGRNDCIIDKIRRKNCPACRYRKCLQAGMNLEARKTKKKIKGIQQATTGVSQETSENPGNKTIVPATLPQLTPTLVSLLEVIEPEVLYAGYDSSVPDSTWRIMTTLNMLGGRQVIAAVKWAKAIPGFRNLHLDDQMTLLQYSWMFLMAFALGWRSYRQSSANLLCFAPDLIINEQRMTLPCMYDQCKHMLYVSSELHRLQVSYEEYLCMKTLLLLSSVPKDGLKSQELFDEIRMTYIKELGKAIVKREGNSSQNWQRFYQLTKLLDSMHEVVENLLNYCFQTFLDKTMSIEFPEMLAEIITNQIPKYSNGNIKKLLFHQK
# In short: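 CHO-K1 cells expressing nuclear EA and GR-ED fragments of b-gal; compounds titrated up to 46 uM final, 2 h at 37 C. GR nuclear translocation read as complemented b-gal luminescence after 1 h RT detection.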
# [5] = target: Mitogen-activated protein kinase 10 (Mus musculus) (UniProt Q61831); experiment: JNK3 AlphaScreen Assay (AID 530; active means well fitted curve in either direction with a large enough effect, not every such curve was filed as active;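 further: kinase came from lysate of stimulated human HepG2 cells; signal reports phosphorylation of biotinylated GST-cJun 1-79 at Ser73 with 10 µM ATP; on the % scale 0 is the no-effect control and ±100 the full control effect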)
# In short: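 qHTS format: compounds tested as titrations against IL-1beta/TNF-alpha-activated HepG2 lysate JNK3 with biotin-GST-cJun substrate and 10 uM ATP at room temperature. Loss of anti-phospho-cJun AlphaScreen signal indicates inhibition.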
# [6] = target: 3',5'-cyclic-AMP phosphodiesterase 4B (Homo sapiens) (UniProt Q07343); experiment: qHTS Assay for Inhibitors of PDE-IV (AID 607; active means well fitted activation curve with a large enough effect in the main read-out, with a control signal flat, not every such curve was filed as active; further: % of control where 0% means no effect)
# Chain of 3',5'-cyclic-AMP phosphodiesterase 4B (Homo sapiens) (Q07343 whole entry, looked up): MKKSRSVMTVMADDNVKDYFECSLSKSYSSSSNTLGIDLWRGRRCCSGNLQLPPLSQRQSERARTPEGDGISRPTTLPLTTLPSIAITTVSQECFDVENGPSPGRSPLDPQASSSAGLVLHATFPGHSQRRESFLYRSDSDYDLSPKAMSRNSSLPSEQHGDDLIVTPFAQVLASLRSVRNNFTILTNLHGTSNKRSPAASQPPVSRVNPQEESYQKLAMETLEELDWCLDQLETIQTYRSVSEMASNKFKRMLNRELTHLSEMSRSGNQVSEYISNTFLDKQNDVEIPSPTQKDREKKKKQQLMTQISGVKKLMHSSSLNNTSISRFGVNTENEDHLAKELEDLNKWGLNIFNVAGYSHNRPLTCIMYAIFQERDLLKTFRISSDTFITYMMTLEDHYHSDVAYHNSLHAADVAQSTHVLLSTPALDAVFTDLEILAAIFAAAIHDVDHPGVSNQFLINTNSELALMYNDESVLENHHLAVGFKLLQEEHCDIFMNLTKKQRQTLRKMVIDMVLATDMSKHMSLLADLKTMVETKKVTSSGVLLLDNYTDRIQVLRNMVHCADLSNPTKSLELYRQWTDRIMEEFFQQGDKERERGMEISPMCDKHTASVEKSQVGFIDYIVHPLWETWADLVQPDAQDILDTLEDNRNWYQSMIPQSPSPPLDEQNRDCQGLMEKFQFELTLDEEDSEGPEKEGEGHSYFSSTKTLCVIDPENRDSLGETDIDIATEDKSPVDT
# In short: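 The readout is membrane depolarisation from a cAMP-sensing CNG channel, detected with a potential dye at ex 535/em 590. Cells were HEK293-derived (endogenous PDE-IV) at 1000 cells/well, titrated up to 22.9 uM final.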
# [7] = qHTS Assay for Lipid Storage Modulators (AID 1519; calls by dose curve); conditions: Drosophila S3 cells, BODIPY lipid droplet/cell ratio, laser cytometry, cells loaded with oleic acid
# In short: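 Cells seeded at 5,000 per well were treated with compounds over a concentration series and loaded with oleic acid (400 uM, as added). Lipid droplet fluorescence (488 nm excitation, 500-530 nm channel) was read by laser-scanning cytometry and normalized to 20 uM Triacsin C.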
# [8] = target: Ubiquitin carboxyl-terminal hydrolase 1 (Homo sapiens) (UniProt O94782); experiment: Inhibitors of USP1/UAF1: Pilot qHTS (AID 504865); further: nearly all actives have a fitted effect of over 35% in size; further: potency means the concentration at half of the fitted maximal effect
# Chain of Ubiquitin carboxyl-terminal hydrolase 1 (Homo sapiens) (O94782 whole entry, looked up): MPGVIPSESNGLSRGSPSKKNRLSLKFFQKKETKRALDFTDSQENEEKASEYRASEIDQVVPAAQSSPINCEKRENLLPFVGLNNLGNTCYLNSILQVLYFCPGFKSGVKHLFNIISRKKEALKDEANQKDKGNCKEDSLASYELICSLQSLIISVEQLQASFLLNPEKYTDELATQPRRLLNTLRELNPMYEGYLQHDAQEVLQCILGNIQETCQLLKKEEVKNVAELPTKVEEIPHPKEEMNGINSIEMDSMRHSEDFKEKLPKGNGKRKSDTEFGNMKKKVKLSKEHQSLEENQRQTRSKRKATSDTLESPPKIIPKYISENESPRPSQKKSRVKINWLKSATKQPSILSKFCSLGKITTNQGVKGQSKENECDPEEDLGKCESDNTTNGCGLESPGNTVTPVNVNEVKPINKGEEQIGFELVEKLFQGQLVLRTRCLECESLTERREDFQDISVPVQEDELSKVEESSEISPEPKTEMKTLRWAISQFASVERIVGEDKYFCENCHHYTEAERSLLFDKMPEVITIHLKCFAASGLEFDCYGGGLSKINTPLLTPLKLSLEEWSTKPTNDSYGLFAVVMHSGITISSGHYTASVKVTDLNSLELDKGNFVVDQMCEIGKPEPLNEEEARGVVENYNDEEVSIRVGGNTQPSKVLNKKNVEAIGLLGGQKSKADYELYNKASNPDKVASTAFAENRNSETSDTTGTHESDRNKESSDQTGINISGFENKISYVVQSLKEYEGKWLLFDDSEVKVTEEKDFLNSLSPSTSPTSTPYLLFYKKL
# In short: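 Enzyme-free wells gave the negative control, while test wells held 1nM USP1/UAF1 preincubated with compound for 15 min at room temperature. Ub-Rho at 150nM final started the reaction, and fluorescence at 480/540 nm was recorded kinetically.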
# [9] = target: DNA dC->dU-editing enzyme APOBEC-3G (Homo sapiens) (UniProt Q9HC16); experiment: qHTS for inhibitors of Vif-A3G interactions: Validation (AID 588379); further: 0% is about no effect
# Chain of DNA dC->dU-editing enzyme APOBEC-3G (Homo sapiens) (Q9HC16 whole entry, looked up): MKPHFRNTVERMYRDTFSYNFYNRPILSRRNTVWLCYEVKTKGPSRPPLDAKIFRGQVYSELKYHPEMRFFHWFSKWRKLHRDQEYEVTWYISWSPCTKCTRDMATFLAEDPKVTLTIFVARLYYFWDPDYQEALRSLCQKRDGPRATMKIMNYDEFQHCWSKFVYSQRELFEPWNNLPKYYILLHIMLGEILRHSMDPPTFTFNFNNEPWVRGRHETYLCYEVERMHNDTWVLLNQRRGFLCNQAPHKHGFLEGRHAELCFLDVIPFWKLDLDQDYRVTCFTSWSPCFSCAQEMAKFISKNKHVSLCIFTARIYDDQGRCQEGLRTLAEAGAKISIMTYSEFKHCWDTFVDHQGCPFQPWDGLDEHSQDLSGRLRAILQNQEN
# In short: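 HeLa cells stably expressing Vif and A3G-eYFP, 700 cells/well, incubated overnight at 37 deg C, then exposed to compound overnight at 37 deg C. Inhibition of Vif-mediated degradation read as increased yellow fluorescence (Ex 488/Em 500-530) by laser-scanning cytometry.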
# [10] = target: Glucocorticoid receptor (Homo sapiens) (UniProt P04150); experiment: GR-GFP Redistribution (AID 450;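 active means compounds whose dose series gives a full or clear partial fitted curve of increased nuclear translocation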; further: potency means the concentration at half of the fitted maximal effect); conditions: U2OS GR-GFP nuclear translocation, laser cytometry, 2 h
# [11] = Confirmation and Secondary Assay for Modulators of Hemoglobin Beta Chain Splicing at IVS2 654 locus (AID 910);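 further: HeLa cells stably carrying EGFP split by mutant beta-globin IVS2-654 intron; % of control where 0% means no effect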
# In short: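 HeLa cells stably expressing EGFP interrupted by β-globin IVS2-654 intron, seeded overnight in Opti-MEM/2% FCS, then treated 2 days at 37 °C. Restored splicing read as total peak GFP intensity per well by laser scanning cytometry (488 nm excitation, 500–520 nm emission); 500 nM antisense PNA as control.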
# [12] = Confirmation and Secondary Assay for Modulators of Hemoglobin Beta Chain Splicing at IVS2 705 locus (AID 930);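 further: HeLa cells stably expressing the EGFP-705 splicing reporter; GFP fluorescence per well restored by corrected splicing of the IVS2-705 intron in EGFP; % of control where 0% means no effect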
# In short: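 Per-well GFP, captured at 1 x 8 µm resolution with 488 nm excitation, served as the read-out for HeLa EGFP-705 cells incubated 2 days with test compound versus DMSO.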
# [13] = target: Cytochrome P450 3A4 (Homo sapiens) (UniProt P08684); experiment: qHTS Assay for Inhibitors and Substrates of Cytochrome P450 3A4 (AID 884); further: nearly all actives have a fitted effect of over 50% in size; further: potency means the concentration at half of the fitted maximal effect
# Chain of Cytochrome P450 3A4 (Homo sapiens) (P08684 whole entry, looked up): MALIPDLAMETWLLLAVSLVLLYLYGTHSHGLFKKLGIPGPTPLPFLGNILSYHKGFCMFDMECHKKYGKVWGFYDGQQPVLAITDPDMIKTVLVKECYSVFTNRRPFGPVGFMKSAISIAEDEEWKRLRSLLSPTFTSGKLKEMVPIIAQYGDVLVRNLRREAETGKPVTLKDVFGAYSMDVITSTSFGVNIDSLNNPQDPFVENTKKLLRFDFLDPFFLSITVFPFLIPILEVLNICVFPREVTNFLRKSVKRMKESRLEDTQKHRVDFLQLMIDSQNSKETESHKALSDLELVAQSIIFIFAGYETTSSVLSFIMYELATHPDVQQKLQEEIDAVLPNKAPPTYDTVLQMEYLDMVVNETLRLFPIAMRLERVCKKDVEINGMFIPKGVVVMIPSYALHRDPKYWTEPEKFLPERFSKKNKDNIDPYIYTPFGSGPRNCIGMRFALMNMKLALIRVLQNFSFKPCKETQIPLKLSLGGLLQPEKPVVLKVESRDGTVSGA
# In short: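 20 nM human CYP3A4 with 25 uM Luciferin-PPXE (at KM) in 200 mM KPO4, preincubated 10 min with compound; NADPH regeneration started a 60 min RT reaction. Luciferin detected by luminescence, normalized to 57 uM ketoconazole as full inhibition.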
# [14] = target: Cytochrome P450 2D6 (Homo sapiens) (UniProt P10635); experiment: Cytochrome P450 family 2 subfamily D member 6 (CYP2D6) small molecule antagonists: luciferase biochemical (cell-free) qHTS assay (AID 1645840; active means well fitted curve in the direction sought with a large enough effect in the repeat runs; an effect the other way counts as inactive or inconclusive; further: on the % scale 0 is the no-effect control and ±100 the full control effect; nearly all actives have a fitted effect of over 55% in size)
# Chain of Cytochrome P450 2D6 (Homo sapiens) (P10635 whole entry, looked up): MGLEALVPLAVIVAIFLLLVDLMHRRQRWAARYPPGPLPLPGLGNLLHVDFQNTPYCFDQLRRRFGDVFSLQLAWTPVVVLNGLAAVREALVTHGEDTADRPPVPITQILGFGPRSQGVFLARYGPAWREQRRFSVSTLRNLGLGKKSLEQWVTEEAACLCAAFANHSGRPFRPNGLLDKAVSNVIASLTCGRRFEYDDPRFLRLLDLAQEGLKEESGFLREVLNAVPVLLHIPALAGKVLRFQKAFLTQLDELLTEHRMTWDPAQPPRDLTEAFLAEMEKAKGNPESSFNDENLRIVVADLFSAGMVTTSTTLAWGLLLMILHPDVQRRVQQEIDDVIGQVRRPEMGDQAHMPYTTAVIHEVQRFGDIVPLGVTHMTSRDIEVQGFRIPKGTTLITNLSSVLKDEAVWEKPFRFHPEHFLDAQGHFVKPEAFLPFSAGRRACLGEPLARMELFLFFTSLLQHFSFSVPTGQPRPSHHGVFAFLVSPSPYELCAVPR
# In short: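 P450-Glo luminescent screen: recombinant CYP2D6 enzyme–proluciferin substrate mix preincubated with compound 10 min at room temperature, then NADPH regeneration added for 1 h at room temperature. Detection reagent added for 20 min; luciferin light read as relative luminescence units.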
# [15] = qHTS Assay for Identification of Small Molecule Agonists for Hypoxia Response Element Signaling Pathway (AID 914; active means well fitted activation curve with a large enough effect in the signal ratio, with a control signal flat, not every such curve was filed as active; the % refers to the signal ratio; further: potency means the concentration at half of the fitted maximal effect); conditions: ME-180 (cervical carcinoma) HRE-bla reporter, beta-lactamase ratio, CoCl2, 17 h; activation: stronger effect = higher value
# In short: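 In Opti-MEM containing 0.5% dialyzed FBS and 10 mM HEPES, ME-180 HRE-bla cells received a compound titration and EC50 CoCl2. They were incubated 17 hours, then CCF4-loaded 2.5 hours at room temperature before ratio reading.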
# [16] = Primary qHTS for small molecule stabilizers of the endoplasmic reticulum resident proteome: Secreted ER Calcium Modulated Protein (SERCaMP) assay (AID 1508630); further: on the % scale 0 is the no-effect control and ±100 the full control effect
# In short: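 GLuc-SERCaMP-expressing SH-SY5Y cells, pretreated 16 h with compound, are challenged with thapsigargin to empty ER calcium stores; after 4 h, coelenterazine is added directly to the medium and luminescence is imaged.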
# [17] = target: Cytochrome P450 1A2 (Homo sapiens) (UniProt P05177); experiment: p450-cyp1a2 (AID 410; calls by dose curve; further: potency means the concentration at half of the fitted maximal effect;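 on activity change, negative = inhibition: -100% = full effect of reference inhibitor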)
# Chain of Cytochrome P450 1A2 (Homo sapiens) (P05177 whole entry, looked up): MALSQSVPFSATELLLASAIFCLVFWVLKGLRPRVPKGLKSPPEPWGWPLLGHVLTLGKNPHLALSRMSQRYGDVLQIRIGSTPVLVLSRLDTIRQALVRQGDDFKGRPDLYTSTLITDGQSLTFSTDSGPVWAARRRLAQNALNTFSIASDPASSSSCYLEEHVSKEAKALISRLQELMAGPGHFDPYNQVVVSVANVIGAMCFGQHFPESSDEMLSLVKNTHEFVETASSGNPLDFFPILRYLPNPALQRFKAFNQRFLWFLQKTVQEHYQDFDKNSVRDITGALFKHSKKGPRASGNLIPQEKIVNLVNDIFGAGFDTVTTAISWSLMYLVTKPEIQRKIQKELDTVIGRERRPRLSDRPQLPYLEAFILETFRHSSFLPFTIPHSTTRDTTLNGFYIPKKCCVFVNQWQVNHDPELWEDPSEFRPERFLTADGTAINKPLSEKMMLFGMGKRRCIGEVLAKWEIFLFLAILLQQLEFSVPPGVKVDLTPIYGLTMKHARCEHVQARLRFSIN
# In short: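 Inhibition was calculated relative to 57 uM furafylline (full inhibition). The reaction used human CYP1A2 at 20nM with Luciferin-ME at its Km, 100uM, driven by an NADPH-regenerating system for 60 min at room temperature.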
# [18] = target: Cytochrome P450 2C9 (Homo sapiens) (UniProt P11712); experiment: qHTS Assay for Inhibitors and Substrates of Cytochrome P450 2C9 (AID 883); further: on the % scale 0 is the no-effect control and ±100 the full control effect; nearly all actives have a fitted effect of over 60% in size
# In short: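 10nM CYP2C9 + 100uM Luciferin-H (=KM), 25mM KPO4; cpd 10 min 37C; NADPH regen, 60 min 37C; stop/detect with P450 Glo-Buffer 20 min; luminescence. Norm. to 57uM sulphaphenazole as full inhibition.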
# [19] = target: Cytochrome P450 3A4 (Homo sapiens) (UniProt P08684); experiment: qHTS Assay for Activators of Cytochrome P450 3A4 (AID 885); further: nearly all actives have a fitted effect of over 65% in size
# In short: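 Steps: enzyme/substrate mix dispensed; compound added, 10 min RT; NADPH regeneration solution added, 60 min RT; luciferin detection buffer stops reaction; 20 min later luminescence measured.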
# [20] = target: Cytochrome P450 2D6 (Homo sapiens) (UniProt P10635); experiment: qHTS Assay for Inhibitors and Substrates of Cytochrome P450 2D6 (AID 891); further: potency means the concentration at half of the fitted maximal effect; nearly all actives have a fitted effect of over 60% in size
# In short: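 Human CYP2D6 (5 nM) with 30 uM Luciferin-ME EGE (at Km) in 100 mM KPO4, compound preincubated 10 min, then NADPH regeneration system for 60 min at room temperature. Luciferin read by luminescence; normalized to 1.43 uM quinidine.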
# [21] = target: Cytochrome P450 2C19 (Homo sapiens) (UniProt P33261); experiment: qHTS Assay for Inhibitors and Substrates of Cytochrome P450 2C19 (AID 899); further: nearly all actives have a fitted effect of over 60% in size; further: potency means the concentration at half of the fitted maximal effect
# Chain of Cytochrome P450 2C19 (Homo sapiens) (P33261 whole entry, looked up): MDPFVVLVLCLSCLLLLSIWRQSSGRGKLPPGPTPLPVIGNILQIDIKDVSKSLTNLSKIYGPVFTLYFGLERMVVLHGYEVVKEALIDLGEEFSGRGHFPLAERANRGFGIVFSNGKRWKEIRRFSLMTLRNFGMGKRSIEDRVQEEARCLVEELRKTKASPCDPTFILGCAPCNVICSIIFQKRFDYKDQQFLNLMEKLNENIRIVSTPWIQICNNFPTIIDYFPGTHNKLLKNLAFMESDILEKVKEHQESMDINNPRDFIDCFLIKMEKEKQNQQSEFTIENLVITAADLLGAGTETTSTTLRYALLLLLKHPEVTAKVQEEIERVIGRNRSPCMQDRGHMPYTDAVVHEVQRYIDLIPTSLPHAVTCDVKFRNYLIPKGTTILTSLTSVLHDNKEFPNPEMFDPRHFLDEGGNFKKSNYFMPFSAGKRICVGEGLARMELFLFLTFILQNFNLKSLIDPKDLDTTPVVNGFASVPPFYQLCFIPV
# In short: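 Luminescent read-out of luciferin formed from Luciferin-H EGE (10uM, equal to KM). Enzyme 5nM in 50mM KPO4; compound added, 10 min at 37C, then NADPH regenerating system for 60 min at 37C. Full inhibition defined by 57uM ketoconazole.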
# [22] = measured here: cell count channel max response
# [23] = measured here: lipid channel max response
smiles,measurement,setting,value
N[C@H](Cn1ccc(=O)c(O)c1)C(=O)O,"activity change, negative = inhibition",[1],2.81% [at 17.2 µM] (inactive)
same,"activity change, negative = inhibition",[2],-2.41% [at 17.2 µM] (inactive)
same,"activity, negative = inhibition",[3],3.76% [at 17.2 µM] (inactive)
same,Potency,[4],> 20.6 µM (inactive) and > 46 µM (inactive)
same,Potency,[5],inactive
same,Potency,[6],inactive
same,"activity change, negative = inhibition",[7]; at 25.7 µM (top of the series),-2.4% (inactive)
same,"activity change, negative = inhibition",[7]; at 57.5 µM (top of the series),-2.6% (inactive)
same,max response,[7]; [22],-5.27% and -11.5%
same,max response,[7]; [23],-7.92% and -12.4%
same,Potency,[8],inactive
same,outcome,[9],inactive
Cc1[nH]ccc2c1[nH]c1cc(=O)ccc12,"activity, negative = inhibition",[3],4.88% [at 17.2 µM] (inactive)
same,Potency,[10],> 20.6 µM (inactive) and > 46 µM (inactive)
same,Potency,[4],> 20.6 µM (inactive) and > 46 µM (inactive)
same,Potency,[5],inactive
same,Potency,[6],inactive
same,Potency,[11],inactive
same,outcome,[12],inactive
same,"activity change, negative = inhibition",[7]; at 25.7 µM (top of the series),-0.514% (inactive)
same,"activity change, negative = inhibition",[7]; at 57.5 µM (top of the series),6.27% (inactive)
same,max response,[7]; [22],11.1% and 0.549%
same,max response,[7]; [23],9.17% and 10.7%
same,Potency,[8],inactive
same,outcome,[9],inactive
CCCCCC/C=C\CCCCCCCc1cccc(O)c1C(=O)O,Potency,[13],inactive
same,Potency,[11],inactive
same,outcome,[12],inactive
same,"activity change, negative = inhibition",[7]; at 57.5 µM (top of the series),8.36% (inactive)
same,max response,[7]; [22],7.08%
same,max response,[7]; [23],17.7%
same,Potency,[8],79.4 µM (active)
same,Potency,[14],inactive
COCCn1c(=O)c(-c2cccs2)nc2cnc(Oc3cccc(Cl)c3)nc21,Potency,[10],> 9.22 µM (inactive)
same,Potency,[4],> 46 µM (inactive)
same,Potency,[6],inactive
same,Potency,[15],3.16 µM (active)
same,outcome,[16],inactive
CC[C@@H]1Cn2c(c3nc(-c4ccccc4)nc-3n(C)c2=O)N1,Potency,[13],inactive
same,outcome,[16],inactive
CC[C@@]12CCCN3CCc4c(n(c5ccccc45)[C@](O)(C(=O)OC)C1)[C@H]32,"activity change, negative = inhibition",[1],13.8% [at 17.2 µM] (inactive)
same,Potency,[17],inactive
same,"activity change, negative = inhibition",[2],-8.76% [at 17.2 µM] (inactive) and -13.1% [at 17.2 µM] (inactive)
same,"activity, negative = inhibition",[3],4.76% [at 17.2 µM] (inactive) and 8.92% [at 17.2 µM] (inactive)
same,Potency,[10],> 20.6 µM (inactive) and > 46 µM (inactive)
same,Potency,[4],> 20.6 µM (inactive) and > 46 µM (inactive)
same,Potency,[5],inactive
same,Potency,[6],inactive
same,Potency,[18],inactive
same,Potency,[19],inactive
same,Potency,[20],251 nM (active)
same,Potency,[21],inactive
same,"activity change, negative = inhibition",[7]; at 25.7 µM (top of the series),-1.27% (inactive) and -2.91% (inactive)
same,"activity change, negative = inhibition",[7]; at 57.5 µM (top of the series),0.0973% (inactive)
same,max response,[7]; [22],5.49% and 0.925% and 3.19%
same,max response,[7]; [23],4.14% and 0.607% and 6.95%
same,Potency,[8],inactive
same,outcome,[9],inactive
O=C(CCCc1ccc(-c2ccccc2F)cc1)Nc1ccc(O)cc1,Potency,[13],31.6 µM (active)
same,Potency,[19],inactive
same,outcome,[16],inactive
CCCCCCCNS(=O)(=O)c1cccc2c(Cl)cccc12,Potency,[17],6.31 µM (active)
same,Potency,[10],> 46 µM (inactive)
same,Potency,[4],> 46 µM (inactive)
same,Potency,[13],7.94 µM (active)
same,Potency,[19],inactive
same,Potency,[21],126 nM (active)
same,outcome,[9],inactive
same,outcome,[16],inactive
